# Experimental data: PubChem BioAssay
# Calls of active or inactive are those of the source.
# Assays:
# Albumin (Bos taurus) = Albumin (Bos taurus) (UniProt P02769); assay: bovine serum albumin binders on microarray, profiling panel, artefact control for SMM control protein annotation, biochemical, small-molecule microarray, Alexa647 label, 635/667 nm fluorescence (AID 1118); settings: BSA-A647 binding, fluorescence 635 nm, higher = more signal;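 note: score merges 667 nm emission intensity and signal-to-noise per printed compound spot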
# [1] = small-molecule microarray binders of probe aXIP, primary screen, biochemical, NeuroSMM set, 635/667 nm fluorescence (AID 1119); settings: higher = more signal, called active from +8 up or from −8 down;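 note: probe is the protein aXip251-270 applied at 1 µg/mL to compound-printed slides; binding of probe to printed compounds measured as 667 nm fluorescence plus signal to noise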
# [2] = small-molecule binders of probe aNOTCH3, primary screen, biochemical, small-molecule microarray, 635/667 nm fluorescence (AID 1120); settings: higher = more signal;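 note: probe is a biotin-tagged antibody raised against NOTCH3 rather than NOTCH3 protein; score merges spot fluorescence near 667 nm with spot signal to noise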
# [3] = small-molecule binders of probe aNOTCH2, primary screen, biochemical, small-molecule microarray, 635/667 nm fluorescence (AID 1121); settings: higher = more signal;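 note: score merges feature fluorescence read at 667 nm with its signal to noise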
# [4] = molecular target: Carbonic anhydrase 2 (Homo sapiens) (UniProt P00918); assay: CAII small-molecule binders, profiling panel, biochemical, small-molecule microarray, Alexa647-labelled CAII (AID 1122); settings: CAII-A647 binding fluorescence, higher = more signal
# [5] = COS7 lysate on small-molecule microarray, probe aHis, 635 nm (AID 1123); settings: COS7 cell lysate, fluorescence, higher = more signal;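 note: z-score combines 667nm fluorescence intensity with signal-to-noise per printed compound spot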
# [6] = compound binding in COS7 lysate, probe aLAP1, primary screen, cell lysate, small-molecule microarray (AID 1124); settings: probe aLAP1, fluorescence, higher = more signal;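 note: lysate comes from COS7 cells expressing LAP1 and is applied at 0.3 µg/mL; score merges spot fluorescence near 667 nm with signal-to-noise over triplicate slides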
# Sam68 (KHDRBS1) = assay: Sam68 small-molecule binders, primary screen, biochemical, small-molecule microarray, 635 nm fluorescence (AID 1125); settings: small-molecule microarray binding, higher = more signal;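 note: score merges 667 nm channel intensity with signal to noise over triplicate slides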
# [7] = system: Chordin-like protein 2 (CHRDL2); assay: CHRDL2 small-molecule binders, primary screen, biochemical, small-molecule microarray, 635 nm fluorescence (AID 1126); settings: small-molecule microarray binding, fluorescence 635 nm; higher = more signal;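 note: printed compound slides probed with Chrdl2 protein at 4 µg/mL for 1 h at 4 C; score merges 667 nm emission intensity with signal to noise over three replicate slides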
# [8] = molecular target: Concanavalin-A (Canavalia ensiformis) (UniProt P02866); assay: ConA small-molecule binders, primary screen, artefact control for SMM control protein annotation, biochemical, small-molecule microarray, Alexa647 label, 635 nm (AID 1127); settings: ConA-A647 binding fluorescence, higher = more signal;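 note: z combines 667 nm emission intensity with signal-to-noise across three replicate slides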
# [9] = anti-His antibody binders, primary screen, artefact control for SMM control protein annotation, biochemical, small-molecule microarray, 635 nm fluorescence (AID 1128); settings: anti-His Alexa647 antibody binding, higher = more signal;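 note: score merges feature fluorescence with signal-to-noise for each printed compound spot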
# [10] = system: Human papillomavirus type 1a E7 protein (residues 1-88); assay: HPV1a E7 small-molecule binders, primary screen, biochemical, small-molecule microarray, residues 1-88, 635 nm (AID 1129); settings: small-molecule microarray binding, fluorescence 635 nm; higher = more signal
# [11] = molecular target: Focal adhesion kinase 1 (Homo sapiens) (UniProt Q05397); assay: small-molecule microarray binders of FAK, primary screen, biochemical, 635/667 nm fluorescence, BSA, DTT (AID 1130); settings: PTK2 binding, 635 nm fluorescence, higher = more signal;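 note: composite of spot emission at 667 nm and signal to noise over triplicate slides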
# [12] = system: Fibrinogen (Alexa647-labelled); assay: fibrinogen binders on compound microarrays, profiling panel, artefact control for SMM control-protein annotation, biochemical, small-molecule microarray, 635/667 nm fluorescence (AID 1131); settings: fibrinogen-A647 binding fluorescence, higher = more signal;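 note: z-score merges 667 nm fluorescence with per-spot signal-to-noise over triplicate slides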
# [13] = molecular target: Follistatin (Homo sapiens) (UniProt P19883); assay: follistatin binders on small-molecule microarrays, primary screen, biochemical, small-molecule microarray, 635/667 nm fluorescence (AID 1132); settings: FST binding, 635 nm fluorescence, higher = more signal
# [14] = molecular target: Fibroblast growth factor 2 (Homo sapiens) (UniProt P09038); assay: FGF2 binders on small-molecule microarrays, primary screen, biochemical, small-molecule microarray, 635/667 nm fluorescence (AID 1133); settings: small-molecule microarray binding, FGF2, fluorescence 635/667; higher = more signal
# [15] = mitochondrial membrane potential change in A549 cells, profiling panel, cell-based, JC-1 fluorescence, basal, 24 h, 100 nL (AID 1138); settings: higher = more signal;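 note: A549 lung adenocarcinoma cells under basal conditions with no added stimulus; test concentration not given here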
# Lefty1 = Lefty1 binders on small-molecule microarrays, primary screen, biochemical, small-molecule microarray, 635/667 nm fluorescence (AID 1139); settings: small-molecule microarray binding, fluorescence 635/667; higher = more signal
# [16] = system: wheat germ agglutinin (Triticum aestivum), Alexa647-labelled; assay: wheat germ agglutinin binders on compound microarrays, profiling panel, artefact control for SMM control-protein annotation, biochemical, small-molecule microarray, 635/667 nm fluorescence (AID 1140); settings: WGA-A647 binding, 635 nm fluorescence, higher = more signal;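 note: score merges 667 nm feature emission with signal to noise over triplicate slides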
# [17] = molecular target: Luciferin 4-monooxygenase (Photinus pyralis) (UniProt P08659); assay: firefly luciferase enzyme inhibitors, primary screen, biochemical, luminescence, purified enzyme, 2006 set (AID 1141); settings: SteadyGlo luminescence, 30 min, higher = more signal, called active from +8 up or from −8 down;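 note: cell-free assay with purified firefly luciferase at 100 ng per well in PBS; test concentration not given here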
# Sequence of Luciferin 4-monooxygenase (Photinus pyralis) (P08659 whole entry, looked up): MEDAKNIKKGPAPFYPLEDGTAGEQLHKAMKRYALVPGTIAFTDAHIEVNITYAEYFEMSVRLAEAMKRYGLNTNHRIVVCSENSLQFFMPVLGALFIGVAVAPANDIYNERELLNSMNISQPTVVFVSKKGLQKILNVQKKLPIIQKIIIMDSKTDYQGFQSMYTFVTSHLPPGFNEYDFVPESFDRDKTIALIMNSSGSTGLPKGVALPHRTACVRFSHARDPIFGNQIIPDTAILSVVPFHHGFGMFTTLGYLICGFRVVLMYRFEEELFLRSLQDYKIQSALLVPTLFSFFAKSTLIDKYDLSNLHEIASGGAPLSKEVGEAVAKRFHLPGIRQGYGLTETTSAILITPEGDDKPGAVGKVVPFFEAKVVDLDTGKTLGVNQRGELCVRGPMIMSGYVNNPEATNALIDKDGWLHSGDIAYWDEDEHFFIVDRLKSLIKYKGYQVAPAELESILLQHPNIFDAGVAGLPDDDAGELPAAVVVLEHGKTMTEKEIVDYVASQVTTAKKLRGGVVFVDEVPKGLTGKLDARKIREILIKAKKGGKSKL
# Sequence of Concanavalin-A (Canavalia ensiformis) (P02866 whole entry, looked up): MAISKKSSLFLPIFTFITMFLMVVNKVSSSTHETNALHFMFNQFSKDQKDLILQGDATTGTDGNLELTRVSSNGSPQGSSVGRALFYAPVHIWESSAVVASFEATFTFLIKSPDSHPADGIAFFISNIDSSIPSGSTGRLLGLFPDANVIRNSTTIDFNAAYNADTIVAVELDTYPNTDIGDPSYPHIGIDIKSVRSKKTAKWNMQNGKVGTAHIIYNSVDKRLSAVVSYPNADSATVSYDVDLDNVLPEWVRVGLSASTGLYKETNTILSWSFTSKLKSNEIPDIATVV
# Sequence of Follistatin (Homo sapiens) (P19883 whole entry, looked up): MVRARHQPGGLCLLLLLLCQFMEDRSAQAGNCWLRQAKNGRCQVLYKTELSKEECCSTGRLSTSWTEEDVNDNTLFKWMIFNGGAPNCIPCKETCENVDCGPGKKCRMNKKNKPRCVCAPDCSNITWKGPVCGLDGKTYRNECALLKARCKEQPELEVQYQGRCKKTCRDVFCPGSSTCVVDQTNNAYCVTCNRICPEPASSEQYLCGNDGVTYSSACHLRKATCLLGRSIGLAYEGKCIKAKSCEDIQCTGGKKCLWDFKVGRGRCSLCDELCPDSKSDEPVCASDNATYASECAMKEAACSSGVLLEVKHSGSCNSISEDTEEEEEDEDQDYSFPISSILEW
# Sequence of Focal adhesion kinase 1 (Homo sapiens) (Q05397 whole entry, looked up): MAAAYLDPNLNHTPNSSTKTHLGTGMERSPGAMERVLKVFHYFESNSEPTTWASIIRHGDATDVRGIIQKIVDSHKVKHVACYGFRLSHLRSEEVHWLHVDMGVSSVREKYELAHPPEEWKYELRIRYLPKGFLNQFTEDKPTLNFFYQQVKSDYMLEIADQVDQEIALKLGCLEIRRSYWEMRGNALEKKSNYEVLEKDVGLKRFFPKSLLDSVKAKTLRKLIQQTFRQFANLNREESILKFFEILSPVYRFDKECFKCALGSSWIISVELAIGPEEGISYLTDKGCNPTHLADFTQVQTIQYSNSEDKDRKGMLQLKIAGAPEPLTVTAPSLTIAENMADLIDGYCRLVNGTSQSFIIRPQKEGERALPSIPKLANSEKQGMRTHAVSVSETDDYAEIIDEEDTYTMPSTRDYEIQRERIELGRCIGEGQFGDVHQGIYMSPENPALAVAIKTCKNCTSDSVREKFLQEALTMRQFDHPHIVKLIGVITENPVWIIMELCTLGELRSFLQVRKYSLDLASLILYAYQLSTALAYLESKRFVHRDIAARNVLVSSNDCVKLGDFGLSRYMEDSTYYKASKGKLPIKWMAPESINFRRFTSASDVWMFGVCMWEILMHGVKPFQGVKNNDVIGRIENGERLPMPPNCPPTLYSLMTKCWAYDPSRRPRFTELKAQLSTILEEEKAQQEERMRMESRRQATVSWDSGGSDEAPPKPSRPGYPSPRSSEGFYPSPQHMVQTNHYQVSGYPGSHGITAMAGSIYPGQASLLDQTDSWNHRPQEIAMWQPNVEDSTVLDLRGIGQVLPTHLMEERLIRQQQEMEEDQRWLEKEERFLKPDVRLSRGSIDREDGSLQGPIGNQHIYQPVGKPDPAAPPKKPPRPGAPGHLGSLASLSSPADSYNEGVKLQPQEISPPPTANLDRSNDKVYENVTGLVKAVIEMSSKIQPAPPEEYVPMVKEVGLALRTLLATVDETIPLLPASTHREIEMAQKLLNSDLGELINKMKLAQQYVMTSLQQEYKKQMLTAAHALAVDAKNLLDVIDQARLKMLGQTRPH
# Sequence of Fibroblast growth factor 2 (Homo sapiens) (P09038 whole entry, looked up): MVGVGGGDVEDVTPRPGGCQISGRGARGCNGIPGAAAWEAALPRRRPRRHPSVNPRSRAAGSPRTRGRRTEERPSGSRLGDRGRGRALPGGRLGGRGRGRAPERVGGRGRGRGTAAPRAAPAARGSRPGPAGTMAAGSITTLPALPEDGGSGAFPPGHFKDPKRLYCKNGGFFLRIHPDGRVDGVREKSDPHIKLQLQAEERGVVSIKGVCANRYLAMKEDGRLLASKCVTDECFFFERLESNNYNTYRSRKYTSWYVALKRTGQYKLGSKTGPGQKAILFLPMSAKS
# Sequence of Albumin (Bos taurus) (P02769 whole entry, looked up): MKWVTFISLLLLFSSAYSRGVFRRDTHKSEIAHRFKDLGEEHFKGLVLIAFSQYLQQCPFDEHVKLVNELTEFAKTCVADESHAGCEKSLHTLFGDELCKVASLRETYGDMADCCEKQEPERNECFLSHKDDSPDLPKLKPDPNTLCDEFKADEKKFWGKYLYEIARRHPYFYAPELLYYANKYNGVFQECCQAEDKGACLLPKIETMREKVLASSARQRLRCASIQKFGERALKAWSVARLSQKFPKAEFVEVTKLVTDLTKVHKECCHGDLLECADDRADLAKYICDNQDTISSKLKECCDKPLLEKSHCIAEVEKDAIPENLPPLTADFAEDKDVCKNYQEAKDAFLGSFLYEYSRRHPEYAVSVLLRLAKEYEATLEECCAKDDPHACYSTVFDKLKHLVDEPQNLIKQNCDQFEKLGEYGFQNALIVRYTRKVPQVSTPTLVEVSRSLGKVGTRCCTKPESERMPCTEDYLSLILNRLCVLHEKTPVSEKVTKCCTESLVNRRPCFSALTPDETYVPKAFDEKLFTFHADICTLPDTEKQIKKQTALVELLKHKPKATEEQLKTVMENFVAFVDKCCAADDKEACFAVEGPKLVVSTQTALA
Structure (SMILES),composite z-score (Albumin (Bos taurus)),composite Z-score [1],composite z-score [2],composite z-score [3],composite z-score [4],composite z-score [5],composite z-score [6],composite z-score (Sam68 (KHDRBS1)),composite z-score [7],composite z-score [8],composite z-score [9],composite z-score [10],composite z-score [11],composite z-score [12],composite z-score [13],composite z-score [14],z-score [15],composite z-score (Lefty1),composite z-score [16],z-score [17]
CC#CCOCCC=C1c2ccccc2[C@@H](OC)[C@@H]1C,0.556,0.549 (inactive),-0.128,-0.101,0.336,-0.336,-0.0059,0.151,0.337,-0.515,1.79,-0.0931,-0.0029,0.329,0.331,0.412,-0.198,1.24,0.725,-0.693 (inactive)
COC(=O)CC=C1c2ccccc2[C@H](OC)[C@H]1C,-0.8,0.272 (inactive),0.0026,-0.0614,-0.36,-0.316,-0.441,-0.742,0.523,-0.334,-0.706,-0.352,-0.102,-0.479,-0.0211,0.621,-0.612,0.338,-0.488,0.469 (inactive)
CC(C)=CCCC(C)=CCON=C1C[C@@H](O)[C@@H](O)[C@@H]2[C@@H]3C(=O)N(Cc4ccc5c(c4)OCO5)C(=O)[C@@H]3CC[C@@H]12,0.653,0.74 (inactive),0.0827,-0.0811,0.495,1.29,0.237,1.31,1.19,0.959,1.05,1.14,0.597,0.558,1.18,0.414,-0.286,0.709,0.574,0.696 (inactive)
CCCNC(=O)OC[C@H]1O[C@H](CCON=C[C@@H](C)[C@H](OCc2ccccc2)C(C)C)C=C[C@@H]1Oc1ccc(OC)cc1,-0.655,-0.288 (inactive),-0.0308,-0.149,-0.473,0.775,-0.394,-1.04,0.379,-0.501,3.25,-0.603,-0.072,-0.101,-0.134,-0.0238,1.63,0.401,-0.199,-1.46 (inactive)
CC(C)CON=C1[C@H]2CCn3c(=O)n(C)c(=O)n3[C@H]2[C@H](O)[C@@H]2O[C@H]12,-0.0213,-0.483 (inactive),0.236,-0.139,-0.148,-0.818,0.854,0.471,0.783,0.328,0.457,0.398,0.0335,0.413,0.581,0.411,0.563,1.02,0.324,-0.571 (inactive)
CCN1C(=O)[C@H]2[C@H]3[C@H](O)[C@H](O)CC(=NOCC(C)C)[C@H]3CC[C@H]2C1=O,-0.369,-0.14 (inactive),0.108,-0.204,-0.15,-0.302,0.0041,0.0597,0.843,-0.238,0.341,0.551,-0.0956,-0.326,0.818,0.4,-0.087,0.717,-0.312,0.404 (inactive)
